Here are results for 47 compounds from PubChem BioAssay (NCATS).

Values joined by “and” are separate entries in the source; they are usually repeats but may differ in a detail not shown here. Identical values can stand only once. Records with an inconclusive call do not appear. A structure can be active in one record and inactive in another. Active and inactive are the calls of the source. Unless noted, calls follow the shape of the dose curve; as a rule, active = well fitted curve in the direction sought with a large enough effect; inconclusive = small, poorly fitted or top-dose-only effect, or another doubt; inactive = no such curve, though single readings can be large; an effect the other way counts as inactive or inconclusive.

Assay [1] can be described thus: P-glycoprotein substrates identified in KB-8-5-11 adenocarcinoma cell line, qHTS therapeutic library screen (AID 1346987). Also: nearly all actives have a fitted effect of over 65% in size. Also: potency is read from the fitted curve at half-maximal effect. In a few lines: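 Human cervical adenocarcinoma KB-8-5-11 cells, selected in colchicine to over-express P-gp and assayed without it, were exposed for 72 h to titrated compounds. An ATP-based luminescent viability signal gave AC50.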
Assay [2] can be described thus: NS1 protein of Zika virus - qHTS assay to identify small molecule inhibitors in human HEK 293 cells (AID 1347053). Also: nearly all actives have a fitted effect of over 55% in size. Also: potency is read from the fitted curve at half-maximal effect. The method in brief:
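Compound-treated (1 h pre-infection) HEK 293 cells infected with ZIKV MR766, MOI = 0.5; after 24 h at 37 C, NS1 read by TR-FRET; data normalized to uninfected and infected controls.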
(In general: Quantitative high-throughput screening tests each substance at several concentrations.)

The nature of assay [3]: qHTS of pediatric cancer cell lines to identify multiple opportunities for drug repurposing: Primary screen for TC32 cells (AID 1347089). Also: nearly all actives have a fitted effect of over 60% in size. Also: potency is read from the fitted curve at half-maximal effect. In a few lines: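 Luminescent CellTiter-Glo read-out of metabolically active TC32 cells after 48 h compound exposure. Primary: MIPE 11-point, 0.78 nM–46 µM; NPC 8-point, 0.59 nM–46 µM. Confirmatory: 11-point dilutions.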
Assay [4] deals with T1, Tyrosine-protein phosphatase non-receptor type substrate 1 (Homo sapiens) + Leukocyte surface antigen CD47 (Homo sapiens) (UniProt P78324+Q08722). Nature of the assay: CD47-SIRPalpha protein protein interaction - LANCE assay qHTS validation (AID 1347057; active = well fitted curve in the direction sought with a large enough effect in the signal ratio, with a control signal flat, not every such curve was filed as active; the % refers to the signal ratio; also: series mostly up to about 38 µM). In a few lines:
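Inhibition of soluble CD47/SIRPalpha ectodomain association by titrated compounds, measured as 665/615 nm time-resolved FRET ratio after sequential 30 min room-temperature incubations.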
A general note: In TR-FRET formats the signal depends on donor and acceptor labels being close together.

The target of assay [5] is T1, Tyrosine-protein phosphatase non-receptor type substrate 1 (Homo sapiens) + Leukocyte surface antigen CD47 (Homo sapiens). Kind of assay: CD47-SIRPalpha protein protein interaction - Alpha assay qHTS validation (AID 1347059).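 Also: bead proximity luminescence from CD47 binding SIRPalpha after compound preincubation with SIRPalpha.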 Also: potency is read from the fitted curve at half-maximal effect. The method in brief:
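In PBS (pH 7.4) with 0.05% IGEPAL CA-630, compound is preincubated with biotin-Avi-SIRPalpha ectodomain before His-CD47 ectodomain and affinity beads are added. Light-protected room-temperature incubations; AlphaScreen readout.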

The nature of assay [6]: Natriuretic polypeptide receptor (hNpr1) antagonism - Pilot counterscreen GloSensor control cell line (AID 1347045; calls by dose curve; also: potency is read from the fitted curve at half-maximal effect). In a few lines:
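The SNP-driven cGMP luminescence signal (50 uM, 20 min, room temperature) was measured in GloSensor HEK293 control cells. Compounds were tested as a LOPAC titration series and preincubated for 30-50 min.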

Assay [7] has as its target Atrial natriuretic peptide receptor 1 (Homo sapiens) (UniProt P16066). Nature of the assay: Natriuretic polypeptide receptor (hNpr1) antagonism - Pilot screen (AID 1347049; calls by dose curve;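 also: HEK293 cells with hNpr1 and GloSensor cGMP luciferase stimulated by 0.1 nM hNppA; agonist-evoked cGMP luminescence read 20 min after hNppA addition; series mostly up to about 58 µM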). The method in brief:
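Cells expressing receptor plus cGMP biosensor are seeded and incubated overnight at 37C, then loaded with GloSensor reagent (2% final) at room temperature for 2 h. Library compounds go on for 30 min. A pre-read precedes agonist (hNppA, 0.1 nM final) and a 20-min readout.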

For assay [8], the target named is Atrial natriuretic peptide receptor 2 (Homo sapiens) (UniProt P20594). Kind of assay: Natriuretic polypeptide receptor (hNpr2) antagonism - Pilot subtype selectivity assay (AID 1347050; calls by dose curve). In a few lines: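 Read-out: GloSensor luminescence (CCD imager), baseline vs post-stimulation. HEK293 cells expressing hNpr2; compounds pre-incubated 30-50 min at ambient temperature; hNppC 1 nM final, 20 min.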
Atrial natriuretic peptide receptor 2 (Homo sapiens), sequence (P20594 whole entry, looked up): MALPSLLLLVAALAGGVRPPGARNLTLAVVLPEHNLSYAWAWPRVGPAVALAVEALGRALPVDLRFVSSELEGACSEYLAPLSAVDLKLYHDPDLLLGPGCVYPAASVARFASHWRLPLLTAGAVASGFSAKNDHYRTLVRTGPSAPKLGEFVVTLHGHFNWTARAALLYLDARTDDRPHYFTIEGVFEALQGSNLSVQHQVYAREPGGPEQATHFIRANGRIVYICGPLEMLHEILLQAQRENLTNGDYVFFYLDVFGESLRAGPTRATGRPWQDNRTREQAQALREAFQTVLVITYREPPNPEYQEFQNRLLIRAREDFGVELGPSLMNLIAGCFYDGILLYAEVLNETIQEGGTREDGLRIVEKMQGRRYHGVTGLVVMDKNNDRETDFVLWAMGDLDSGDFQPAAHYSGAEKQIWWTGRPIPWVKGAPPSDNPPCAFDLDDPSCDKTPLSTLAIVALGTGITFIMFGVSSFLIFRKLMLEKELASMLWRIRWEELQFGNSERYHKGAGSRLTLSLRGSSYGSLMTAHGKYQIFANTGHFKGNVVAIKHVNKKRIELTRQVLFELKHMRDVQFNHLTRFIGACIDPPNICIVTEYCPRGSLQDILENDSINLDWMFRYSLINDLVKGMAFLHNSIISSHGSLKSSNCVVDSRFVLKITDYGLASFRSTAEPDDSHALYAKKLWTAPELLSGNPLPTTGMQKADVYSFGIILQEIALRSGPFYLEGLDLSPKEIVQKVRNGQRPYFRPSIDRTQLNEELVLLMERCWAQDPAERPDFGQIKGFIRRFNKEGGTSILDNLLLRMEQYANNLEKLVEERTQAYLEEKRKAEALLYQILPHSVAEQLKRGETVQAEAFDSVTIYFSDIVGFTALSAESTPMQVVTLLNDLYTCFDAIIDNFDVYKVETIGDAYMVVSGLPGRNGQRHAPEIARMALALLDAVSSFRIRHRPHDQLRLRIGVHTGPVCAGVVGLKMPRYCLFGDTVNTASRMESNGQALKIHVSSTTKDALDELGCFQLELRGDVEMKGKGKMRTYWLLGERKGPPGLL

Assay [9] concerns the target T1, Tyrosine-protein phosphatase non-receptor type substrate 1 (Homo sapiens) + Leukocyte surface antigen CD47 (Homo sapiens). Nature of the assay: CD47-SIRPalpha protein protein interaction - HTRF assay qHTS validation (AID 1347058; active = well fitted curve in the direction sought with a large enough effect in the signal ratio, not every such curve was filed as active; the % refers to the signal ratio; also: series mostly up to about 38 µM). In a few lines:
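Soluble extracellular domains (6His-CD47, Avi-tag-biotinylated SIRPalpha) in PBS pH 7.4 with 0.05% IGEPAL CA-630. Compounds were preincubated 30 min at RT with CD47 and anti-His-Eu, then SIRPalpha and SAV-XL665 were added. TR-FRET 665/615 ratio.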

Assay [10] concerns the target Parathyroid hormone/parathyroid hormone-related peptide receptor (Homo sapiens) (UniProt Q03431). Kind of assay: qHTS for PTHR1 Agonists: Optimization Screen against the NCGC LOPAC library (AID 1347079).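 Also: GloSensor cAMP luminescence in HEK-293 GP2 cells expressing human PTHR1 with IBMX.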 In a few lines:
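Signal increase flags agonism. GP2 cells, derived from HEK-293, express human PTHR1 and a GloSensor cAMP construct.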

T1 sequence (P78324 whole entry, looked up, the tested form may be a part): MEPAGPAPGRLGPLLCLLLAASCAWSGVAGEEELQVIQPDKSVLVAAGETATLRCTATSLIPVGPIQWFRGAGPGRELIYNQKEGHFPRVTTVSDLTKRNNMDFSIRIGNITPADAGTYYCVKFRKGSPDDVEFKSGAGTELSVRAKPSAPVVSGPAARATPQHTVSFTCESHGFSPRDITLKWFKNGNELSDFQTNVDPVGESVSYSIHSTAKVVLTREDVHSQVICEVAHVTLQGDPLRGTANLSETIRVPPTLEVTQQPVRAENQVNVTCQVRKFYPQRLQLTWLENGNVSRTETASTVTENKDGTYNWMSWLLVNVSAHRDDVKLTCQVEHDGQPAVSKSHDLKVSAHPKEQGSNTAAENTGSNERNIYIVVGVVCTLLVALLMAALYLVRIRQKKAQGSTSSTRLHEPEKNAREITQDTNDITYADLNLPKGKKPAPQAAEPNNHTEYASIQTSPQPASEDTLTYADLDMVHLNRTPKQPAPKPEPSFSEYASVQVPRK
T1 sequence (Q08722 whole entry, looked up, the tested form may be a part): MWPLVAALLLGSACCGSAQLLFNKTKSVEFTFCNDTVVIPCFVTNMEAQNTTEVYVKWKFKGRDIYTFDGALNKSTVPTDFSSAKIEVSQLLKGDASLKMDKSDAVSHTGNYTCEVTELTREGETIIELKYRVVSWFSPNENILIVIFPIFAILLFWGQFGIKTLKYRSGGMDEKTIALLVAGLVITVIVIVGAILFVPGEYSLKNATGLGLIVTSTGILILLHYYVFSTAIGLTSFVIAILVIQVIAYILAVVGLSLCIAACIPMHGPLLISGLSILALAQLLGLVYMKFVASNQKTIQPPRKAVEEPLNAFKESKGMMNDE
Atrial natriuretic peptide receptor 1 (Homo sapiens), sequence (P16066 whole entry, looked up): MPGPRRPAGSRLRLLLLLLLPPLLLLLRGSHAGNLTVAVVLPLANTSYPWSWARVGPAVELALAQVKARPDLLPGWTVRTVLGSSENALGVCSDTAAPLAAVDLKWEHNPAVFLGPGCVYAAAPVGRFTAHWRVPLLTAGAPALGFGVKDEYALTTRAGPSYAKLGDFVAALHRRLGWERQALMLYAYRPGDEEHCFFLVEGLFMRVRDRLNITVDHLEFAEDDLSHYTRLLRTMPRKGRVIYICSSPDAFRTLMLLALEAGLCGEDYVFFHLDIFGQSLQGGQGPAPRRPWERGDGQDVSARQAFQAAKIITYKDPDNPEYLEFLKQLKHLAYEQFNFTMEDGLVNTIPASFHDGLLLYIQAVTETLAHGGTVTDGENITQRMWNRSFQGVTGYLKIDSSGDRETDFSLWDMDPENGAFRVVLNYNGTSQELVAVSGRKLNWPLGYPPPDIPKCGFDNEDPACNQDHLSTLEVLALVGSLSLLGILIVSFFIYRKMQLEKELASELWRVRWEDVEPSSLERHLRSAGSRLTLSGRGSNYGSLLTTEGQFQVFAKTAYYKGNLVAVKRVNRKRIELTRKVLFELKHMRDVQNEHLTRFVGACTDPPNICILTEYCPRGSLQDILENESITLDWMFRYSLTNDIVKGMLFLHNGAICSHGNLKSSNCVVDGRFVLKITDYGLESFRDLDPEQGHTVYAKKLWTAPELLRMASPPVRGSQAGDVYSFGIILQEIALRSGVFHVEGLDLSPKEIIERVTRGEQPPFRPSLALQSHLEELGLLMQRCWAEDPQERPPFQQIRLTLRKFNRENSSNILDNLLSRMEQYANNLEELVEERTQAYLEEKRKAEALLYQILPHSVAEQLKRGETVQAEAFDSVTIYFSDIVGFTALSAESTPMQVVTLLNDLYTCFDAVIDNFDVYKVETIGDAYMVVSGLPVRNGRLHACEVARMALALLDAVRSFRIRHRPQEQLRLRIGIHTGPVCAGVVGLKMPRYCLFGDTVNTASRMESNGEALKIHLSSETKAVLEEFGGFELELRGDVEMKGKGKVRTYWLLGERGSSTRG
Parathyroid hormone/parathyroid hormone-related peptide receptor (Homo sapiens), sequence (Q03431 whole entry, looked up): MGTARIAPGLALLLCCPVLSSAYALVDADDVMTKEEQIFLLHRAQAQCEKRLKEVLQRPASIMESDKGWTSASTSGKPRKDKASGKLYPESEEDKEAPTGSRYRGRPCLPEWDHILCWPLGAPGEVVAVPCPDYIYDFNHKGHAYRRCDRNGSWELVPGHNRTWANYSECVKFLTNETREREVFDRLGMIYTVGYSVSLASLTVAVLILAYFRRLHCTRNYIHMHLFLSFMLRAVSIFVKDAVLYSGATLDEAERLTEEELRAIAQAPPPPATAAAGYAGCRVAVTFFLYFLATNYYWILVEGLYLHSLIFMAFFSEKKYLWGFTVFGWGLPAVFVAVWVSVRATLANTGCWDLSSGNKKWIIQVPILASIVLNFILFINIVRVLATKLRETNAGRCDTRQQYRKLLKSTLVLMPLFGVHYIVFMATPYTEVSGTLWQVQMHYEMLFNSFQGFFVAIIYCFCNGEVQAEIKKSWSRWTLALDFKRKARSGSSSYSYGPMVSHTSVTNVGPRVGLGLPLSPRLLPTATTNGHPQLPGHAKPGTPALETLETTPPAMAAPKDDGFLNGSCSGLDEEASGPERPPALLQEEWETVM

With `Nc1cc(C(Cl)=C(Cl)Cl)c(S(N)(=O)=O)cc1S(N)(=O)=O`, the Potency entry in assay [1], in assay [2] and in assay [3] was “inactive” each time.

For `CCN(CC)CCOc1ccc(Nc2ncc3cc(-c4c(Cl)cccc4Cl)c(=O)n(C)c3n2)cc1`, the Potency is 0.166 µM (active) in assay [1], 0.166 µM (active) in assay [2] and 6.58 µM (active) in assay [3]. For the same compound, the result in assay [4] was inactive. Moreover, the Potency result in assay [5] was “inactive”.

As for `COCCCOc1ccnc(CS(=O)c2nc3ccccc3[nH]2)c1C` (stereo not drawn), the Potency in assay [1] was 3.66 µM (active) and inactive. Moreover, the Potency result in assay [2] and in assay [3] was “inactive” in each case.

For the compound `CCOC(=O)C1=C[C@@H](OC(CC)CC)[C@H](NC(C)=O)[C@@H](N)C1`, the Potency entry in [1], in [2] and in assay [3] was “inactive” each time.

Consider `CCC1=C(C)CN(C(=O)NCCc2ccc(S(=O)(=O)NC(=O)NC3CCC(C)CC3)cc2)C1=O` (stereo not drawn), for which the Potency entry in assay [1], in assay [2] and in [3] was “inactive” in each case.

For `O=C(O)c1cccc(-c2noc(-c3ccccc3F)n2)c1`, the Potency result in [1], in assay [2] and in [3] was “inactive” throughout.

In the case of `Cc1ccc(C)c(OCCCC(C)(C)C(=O)O)c1`, the Potency entry in assay [1], in assay [2] and in [3] was “inactive” each time.

Regarding `CCCCCCCCOc1ccccc1C(=O)Nc1ccc(C(=O)OCC[N+](C)(CC)CC)cc1`, the Potency entry in assay [1], in assay [2] and in assay [3] was “inactive” in each case.

For `CC1(C)CCC(C)(C)c2cc(NC(=O)c3ccc(C(=O)O)cc3)ccc21`, the Potency entry in [1], in assay [2] and in assay [3] was “inactive” in each case.

Turning to `CC(C)C[C@H](NC(=O)[C@H](Cc1ccccc1)NC(=O)c1cnccn1)B(O)O`, the Potency in assay [2] is 0.0332 µM (active); in assay [3], 0.0836 µM (active).

With `CCc1nc(N)nc(N)c1-c1ccc(Cl)cc1`, the Potency was 9.35 µM (active) in assay [2]; 3.74 µM (active) and 11.7 µM (active) in assay [3].

For the compound `CC(=O)N1CCN(c2ccc(OC[C@H]3CO[C@](Cn4ccnc4)(c4ccc(Cl)cc4Cl)O3)cc2)CC1`, in [6], the Potency was 18.5 µM (active). The Potency entry in [7], in assay [8], in [2] and in [3] was “inactive” throughout. Also, the outcome in [4], in assay [9] and in [10] was inactive.

For the compound `CCC[C@@H]1C[C@@H](C(=O)N[C@@H]([C@H]2O[C@H](SC)[C@H](O)[C@@H](O)[C@H]2O)[C@@H](C)O)N(C)C1`, the Potency entry in assay [1], in assay [2] and in assay [3] was “inactive” in each case.

Take `Cc1cc(Cl)ccc1OCCCC(=O)NO`: the Potency entry in assay [2] and in [5] was “inactive” throughout. In addition, the result in assay [4] and in assay [9] was inactive. For the same compound, the Potency in [3] was 5.23 µM (active).

With `O=C(O)c1cc(=O)c2c(OCC(O)COc3cccc4oc(C(=O)O)cc(=O)c34)cccc2o1`, the Potency result in assay [2] and in assay [3] was “inactive” in each case.

For `Cc1cccc(C)c1OCC(=O)N[C@@H](Cc1ccccc1)[C@@H](O)C[C@H](Cc1ccccc1)NC(=O)[C@H](C(C)C)N1CCCNC1=O`, the Potency entry in assay [2] and in assay [3] was “inactive” each time.

As for `O=Nc1c(-c2c(O)[nH]c3cc(Br)ccc23)[nH]c2ccccc12`, the Potency in assay [1] was 9.35 µM (active); in assay [5], 1.31 µM (active). Further, the result in [4] and in [10] was inactive. For the same compound, the Potency result in [3] was “inactive”.

`COc1cc(C(C)=O)ccc1OCCCN1CCC(c2noc3cc(F)ccc23)CC1`: the Potency result in [2] and in [3] was “inactive” in each case.

On to `O=C(NCC1CCCCN1)c1cc(OCC(F)(F)F)ccc1OCC(F)(F)F` (stereo not drawn), for which the Potency entry in assay [2] and in assay [3] was “inactive” each time.

In the case of `CCCCC(CC)COC(=O)C(C#N)=C(c1ccccc1)c1ccccc1` (stereo not drawn), in assay [2], the Potency result was “inactive and 23.5 µM (active)”. Further, in assay [3], the Potency entry was “inactive”.

Take `COC(=O)N[C@H](C(=O)N[C@@H](Cc1ccccc1)[C@@H](O)CN(Cc1ccc(-c2ccccn2)cc1)NC(=O)[C@@H](NC(=O)OC)C(C)(C)C)C(C)(C)C`: the Potency result in [1], in assay [2] and in assay [3] was “inactive” in each case.

Consider `NS(=O)(=O)c1cc(C(=O)O)c(NCc2ccco2)cc1Cl`, for which the Potency result in assay [1], in assay [2] and in [3] was “inactive” in each case.

Take `O=P(O)(O)C(O)(Cn1ccnc1)P(=O)(O)O`: the Potency entry in [1] and in [3] was “inactive” throughout.

For `CC(=O)NC[C@H]1CN(c2ccc(N3CCOCC3)c(F)c2)C(=O)O1`, the Potency result in assay [1], in [2] and in assay [3] was “inactive” throughout.

Turning to `CC1=C(C(=O)O)N2C(=O)[C@@H](NC(=O)[C@H](N)C3=CCC=CC3)[C@H]2SC1`, the Potency result in assay [1], in assay [2] and in assay [3] was “inactive” in each case.

Turning to `NNc1nncc2ccccc12`, the Potency entry in [7], in assay [8], in assay [2] and in assay [3] was “inactive” in each case. The result in assay [9] and in assay [10] was inactive.

For `COc1c2occc2cc2ccc(=O)oc12`, the Potency result in assay [2] and in assay [3] was “inactive” each time.

For the compound `COCCCN1CCC(NC(=O)c2cc(Cl)c(N)c3c2OCC3)CC1`, the Potency entry in [2] and in assay [3] was “inactive” in each case.

On to `CCCCN(CCCC)CCC(O)c1cc2c(Cl)cc(Cl)cc2c2cc(C(F)(F)F)ccc12` (stereo not drawn), for which the Potency result in assay [2] and in assay [3] was “inactive” in each case.

With `CN(C)[C@@H](CCOc1cccc2ccccc12)c1ccccc1`, the Potency result in assay [2] and in assay [3] was “inactive” in each case.

Consider `COc1cc(Nc2c(C#N)cnc3cc(OCCCN4CCN(C)CC4)c(OC)cc23)c(Cl)cc1Cl`, for which the Potency entry in assay [1] was “inactive”. In assay [3], the Potency is 23.6 µM (active).

As to `O=C(NOCC1CC1)c1ccc(F)c(F)c1Nc1ccc(I)cc1Cl`, in [1], the Potency is 18.4 µM (active). In addition, the Potency entry in assay [3] is “inactive”.

For `Cc1nccn1CC1CCc2c(c3ccccc3n2C)C1=O` (stereo not drawn), the Potency result in assay [1], in assay [2] and in [3] was “inactive” throughout.

In the case of `C[C@@H](c1ncncc1F)[C@](O)(Cn1cncn1)c1ccc(F)cc1F`, the Potency entry in assay [2], in assay [5] and in [3] was “inactive” throughout. For the same compound, the result in assay [4] and in [9] was inactive.

With `Nc1cccc2c1CN(C1CCC(=O)NC1=O)C2=O` (stereo not drawn), the Potency result in [1], in [2] and in assay [3] was “inactive” each time.

With `Cc1cccc(CN2CCN(C(c3ccccc3)c3ccc(Cl)cc3)CC2)c1` (stereo not drawn), the Potency entry in assay [2] and in assay [3] was “inactive” throughout.

For `CN1CCC(=C2c3ccccc3CCc3sccc32)CC1`, the Potency entry in [2] and in assay [3] was “inactive” in each case.

As to `C[Se]CCC(N)C(=O)O` (stereo not drawn), the Potency result in assay [1], in assay [2] and in assay [3] was “inactive” each time.

Take `Clc1ccc(C(Cn2ccnc2)OCc2ccc(Sc3ccccc3)cc2)c(Cl)c1` (stereo not drawn): the Potency entry in assay [2] and in assay [3] was “inactive” in each case.

Regarding `COc1c(O)cc2c(c1O)[C@@H]1O[C@H](CO)[C@@H](O)[C@H](O)[C@H]1OC2=O`, the Potency result in assay [1], in assay [2] and in assay [3] was “inactive” in each case.

Take `Cc1nc(-c2ccc(OCC(C)C)c(C#N)c2)sc1C(=O)O`: the Potency result in assay [1], in assay [2] and in [3] was “inactive” in each case.

`Nc1nc(Cl)nc2c1ncn2[C@H]1C[C@H](O)[C@@H](CO)O1`: the Potency result in assay [1] was “inactive”. For the same compound, the Potency in [3] is 1.17 µM (active).

In the case of `CC(C)Oc1ccc2c(=O)c(-c3ccccc3)coc2c1`, the Potency entry in [2] and in [3] was “inactive” in each case.

On to `Nc1nc(N)c(N=O)c(OCC2CCCCC2)n1`, for which the Potency entry in [6], in [7], in assay [8], in assay [2] and in [5] was “inactive” each time. Besides, the outcome in [10] was inactive.

As to `O=C1CCc2ccc(OCCCCN3CCN(c4cccc(Cl)c4Cl)CC3)cc2N1`, the Potency result in assay [1] and in [3] was “inactive” throughout.

Take `Cc1ccc(C(=O)c2cc(O)c(O)c([N+](=O)[O-])c2)cc1`: the Potency result in [2] and in assay [3] was “inactive” throughout.

For the compound `Clc1ccc(C(Cn2ccnc2)OCc2c(Cl)cccc2Cl)c(Cl)c1` (stereo not drawn), in assay [2], the Potency result is “inactive and 14.8 µM (active)”. In assay [3], the Potency result is “inactive”.
